The source of these data is PubChem BioAssay (NCI).

This is part of a sample that, as a whole, favours compounds with a hit. Of some 83,000 tested, about 20% had one in any assay.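 The test compound was applied at a single concentration to cells in 96-well plates for 48 hours, and percent growth was recorded.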 A number with no mark means an inactive call. Activity calls are given as the source filed them. The calls were made as follows: active = growth percent below 10; inactive = the rest.

Among the test systems are HCT-15 colon; HT29 colon; SNB-75 CNS; SNB-19 CNS; U251 CNS; SK-MEL-5 melanoma; UACC-62 melanoma; LOX IMVI melanoma; SK-MEL-28 melanoma.
Test in all cases: NCI-60 one-dose screen, 48 h (100 = growth as untreated, 0 = no growth, -100 = all killed)
What all share (conditions): 10 µM unless noted

As to `O=C(COc1cccc(/C=C2\COc3ccc(Cl)cc3C2=O)c1)c1ccc(Cl)cc1`, the growth was 82% with HCT-15 colon; 97.7% in the experiment with HT29 colon; 67.8% in the experiment with SNB-75 CNS; 90.5% in the experiment on SNB-19 CNS; 87.5% in the experiment on U251 CNS; 94.3% in the experiment on SK-MEL-5 melanoma. The figures for the growth in the experiment with UACC-62 melanoma, in the experiment with LOX IMVI melanoma and in the experiment with SK-MEL-28 melanoma were 80.9%, 76.1% and 119%, respectively.

Regarding `COc1ccc(Nc2c3c4c(cccc4[nH]c2=O)C(=O)c2ccccc2-3)cc1`, the growth is -4.37% (active) in the experiment with HCT-15 colon; -32.1% (active) with HT29 colon; 0.39% (active) in the experiment with SNB-75 CNS; 25.8% in the experiment on SNB-19 CNS; 3.3% (active) in the experiment with U251 CNS; -42.3% (active) with SK-MEL-5 melanoma. In addition, the growth is 38.3% with UACC-62 melanoma, 23.9% with LOX IMVI melanoma and 71.1% in the experiment on SK-MEL-28 melanoma.

As to `C#Cc1cccc(NC(=O)c2ccccc2NC(=O)C=C)c1`, the growth in the experiment on HCT-15 colon was 104% [8.25 µM]; in the experiment on HT29 colon, 109% [8.25 µM]; in the experiment on SNB-75 CNS it was 75% [8.25 µM]; in the experiment on SNB-19 CNS it was 94.1% [8.25 µM]; in the experiment with U251 CNS, 100% [8.25 µM]; with SK-MEL-5 melanoma, 99.5% [8.25 µM]. The growth in the experiment with UACC-62 melanoma was 104% [8.25 µM]; in the experiment with LOX IMVI melanoma, 97.4% [8.25 µM]; with SK-MEL-28 melanoma, 109% [8.25 µM].

As for `Cn1ncc2c(=O)nc3c(-c4ccccc4)n[nH]n3c21`, the growth in the experiment on HCT-15 colon is 104%; in the experiment with HT29 colon, 103%; with SNB-75 CNS, 96.3%; in the experiment with SNB-19 CNS, 99.1%; in the experiment on U251 CNS, 110%; in the experiment with SK-MEL-5 melanoma, 110%. Besides, the results for the growth in the experiment with UACC-62 melanoma, in the experiment with LOX IMVI melanoma and in the experiment on SK-MEL-28 melanoma were 96.7%, 115% and 138%, respectively.

As to `Cc1cc(C)nc(SC2=C(Nc3ccc(C)c(Cl)c3)C(=O)N(Cc3ccccc3)C2=O)n1`, the growth with HCT-15 colon was 63% [30 µM]; with HT29 colon, 46% [30 µM]; in the experiment on SNB-75 CNS, 58.9% [30 µM]; with SNB-19 CNS, 78.2% [30 µM]; with U251 CNS, 68.8% [30 µM]; in the experiment on SK-MEL-5 melanoma it was 62.2% [30 µM]. For the same compound, the growth was 49.7% [30 µM] in the experiment with UACC-62 melanoma, 75.9% [30 µM] in the experiment on LOX IMVI melanoma and 94.2% [30 µM] in the experiment with SK-MEL-28 melanoma.

With `CC1SC(c2ccc(N(C)C)cc2)N(NC(=O)C(O)(c2ccccc2)c2ccccc2)C1=O` (centres undefined), the growth is 83.8% in the experiment on HCT-15 colon; 93.8% in the experiment on HT29 colon; 96.6% in the experiment on SNB-75 CNS; 110% in the experiment on SNB-19 CNS; 91.4% in the experiment on U251 CNS; 98.8% in the experiment with SK-MEL-5 melanoma. Also, the growth in the experiment with UACC-62 melanoma was 79.9%; in the experiment on LOX IMVI melanoma it was 87.7%; in the experiment on SK-MEL-28 melanoma, 111%.
